Laboratory results from PubChem BioAssay.
Activity calls are given as the source filed them.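 How the source made its calls, unless noted: active means luciferase signal above three times the same-plate solvent-only control wells; inactive means the rest.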

Each molecule was assayed against NAD(+) hydrolase SARM1 (Homo sapiens) (UniProt Q6SZW1) (assay: SARM1 TIR NADase inhibitors, cell lysate, NAD-Glo luminescence (AID 1508614;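 active means compound whose remaining NAD level is above about 45 nM, limit read from the data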)). Settings: SAM-TIR HEK293T lysate NADase, at 1 µM, stronger effect = higher value.
NAD(+) hydrolase SARM1 (Homo sapiens), sequence (Q6SZW1 whole entry, looked up): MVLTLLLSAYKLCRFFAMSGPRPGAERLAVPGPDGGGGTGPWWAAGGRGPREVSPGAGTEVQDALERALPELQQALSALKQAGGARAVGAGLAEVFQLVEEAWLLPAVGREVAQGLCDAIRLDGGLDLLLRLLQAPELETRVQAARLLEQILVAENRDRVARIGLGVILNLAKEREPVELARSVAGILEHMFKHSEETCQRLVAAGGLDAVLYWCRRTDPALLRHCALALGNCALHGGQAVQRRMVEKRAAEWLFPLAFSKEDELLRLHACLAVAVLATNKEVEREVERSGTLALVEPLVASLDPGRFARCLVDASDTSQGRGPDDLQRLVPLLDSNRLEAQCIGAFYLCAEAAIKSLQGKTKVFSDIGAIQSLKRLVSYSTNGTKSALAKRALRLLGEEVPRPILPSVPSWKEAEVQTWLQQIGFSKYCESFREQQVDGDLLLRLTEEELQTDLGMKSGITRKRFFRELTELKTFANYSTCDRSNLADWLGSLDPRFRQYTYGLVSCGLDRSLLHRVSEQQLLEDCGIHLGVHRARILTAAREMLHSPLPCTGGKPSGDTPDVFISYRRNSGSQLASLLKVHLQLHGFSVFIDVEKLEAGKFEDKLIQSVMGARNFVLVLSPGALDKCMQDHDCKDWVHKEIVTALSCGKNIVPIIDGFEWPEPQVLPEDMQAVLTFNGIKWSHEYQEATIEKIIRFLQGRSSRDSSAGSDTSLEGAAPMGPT

Compound	remaining NAD
NC(=O)c1ccc[n+]([C@@H]2O[C@H](COP(=O)([O-])OP(=O)(O)OC[C@H]3O[C@@H](n4cnc5c(N)ncnc54)[C@H](O)[C@@H]3O)[C@@H](O)[C@H]2O)c1	183 nM (active)
N[C@@H](Cc1cc(I)c(Oc2ccc(O)c(I)c2)c(I)c1)C(=O)O	10 nM (inactive)
Cc1cc(C(C)(C)CC(C)(C)C)ccc1OCCOCC[N+](C)(C)Cc1ccccc1	10 nM (inactive)
COc1c2ccoc2cc2oc(=O)ccc12	10 nM (inactive)
C=C1c2c(Cl)ccc(O)c2C(O)=C2C(=O)[C@]3(O)C(O)=C(C(N)=O)C(=O)[C@@H](N(C)C)[C@@H]3[C@@H](O)[C@H]12	10 nM (inactive)
CC(CN(C)C)CN1c2ccccc2Sc2ccccc21 (stereo not given)	10 nM (inactive)
CC(C(=O)O)c1ccc(N2Cc3ccccc3C2=O)cc1 (stereo not given)	10 nM (inactive)
CC(C)(C)NC[C@H](O)c1ccc(O)c(CO)c1	10 nM (inactive)
CN1CCc2c(c3ccccc3n2Cc2ccccc2)C1	10 nM (inactive)
Cc1cc(/C=C/c2ccc3cc(N(C)C)ccc3[n+]2C)c(C)n1-c1ccccc1	10 nM (inactive)
CC1(C)S[C@@H]2[C@H](NC(=O)Cc3ccccc3)C(=O)N2[C@H]1C(=O)O	10 nM (inactive)
CN(C)CCOC(c1ccccc1)c1ccccc1 (tested in a mixture with another compound)	10 nM (inactive)
NC(=O)CC[C@H](N)C(=O)O	10 nM (inactive)
Oc1cc(O)c2c(c1)O[C@H](c1ccc(O)c(O)c1)[C@@H](O)C2	10 nM (inactive)
C1N2CN3CN1CN(C2)C3	10 nM (inactive)
Nc1nc(/C(=C/CC(=O)O)C(=O)N[C@@H]2C(=O)N3C(C(=O)O)=CCS[C@H]23)cs1	10 nM (inactive)

These molecules were tested against Mitogen-activated protein kinase 7 (Homo sapiens) (UniProt Q13164) (assay: ERK5 transactivation activators in reporter cells, primary screen, cell-based, HTS (AID 1508626;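 further: luciferase driven by Gal4-ERK5 fusion binding five Gal4 sites before minimal TATA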)). Settings: HeLa Gal4-ERK5 transactivation, 18 h, at 5 µM, stronger effect = higher value.
Mitogen-activated protein kinase 7 (Homo sapiens), sequence (Q13164 whole entry, looked up, the tested form may be a part): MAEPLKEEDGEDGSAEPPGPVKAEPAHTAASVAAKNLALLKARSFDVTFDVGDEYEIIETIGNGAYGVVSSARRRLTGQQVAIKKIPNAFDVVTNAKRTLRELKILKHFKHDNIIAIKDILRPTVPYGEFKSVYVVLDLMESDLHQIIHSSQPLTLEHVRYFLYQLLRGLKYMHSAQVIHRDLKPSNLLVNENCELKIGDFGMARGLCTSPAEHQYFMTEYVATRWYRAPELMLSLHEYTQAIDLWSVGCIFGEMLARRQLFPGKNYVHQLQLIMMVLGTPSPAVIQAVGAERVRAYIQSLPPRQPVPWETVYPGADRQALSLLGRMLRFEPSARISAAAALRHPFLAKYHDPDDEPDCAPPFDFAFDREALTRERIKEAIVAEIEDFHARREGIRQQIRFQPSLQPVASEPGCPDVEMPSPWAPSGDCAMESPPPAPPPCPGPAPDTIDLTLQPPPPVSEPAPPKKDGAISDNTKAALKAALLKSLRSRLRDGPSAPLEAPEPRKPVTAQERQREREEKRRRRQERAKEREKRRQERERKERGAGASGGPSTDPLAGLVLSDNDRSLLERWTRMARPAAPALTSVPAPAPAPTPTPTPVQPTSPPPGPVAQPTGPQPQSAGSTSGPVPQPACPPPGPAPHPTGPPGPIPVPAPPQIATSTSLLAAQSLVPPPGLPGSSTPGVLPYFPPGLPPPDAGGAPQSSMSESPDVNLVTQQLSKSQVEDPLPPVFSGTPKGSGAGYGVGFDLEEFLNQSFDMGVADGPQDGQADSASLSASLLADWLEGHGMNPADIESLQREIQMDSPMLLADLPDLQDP

Compound	luciferase signal
O=C(O)c1cc2cc(F)ccc2[nH]1	24 AU (inactive)
COc1ccc(-c2cc(=O)c3c(OC)c(OC)c(OC)c(OC)c3o2)cc1	100 AU (inactive)
NC(=O)c1ccc[n+]([C@@H]2O[C@H](COP(=O)([O-])OP(=O)(O)OC[C@H]3O[C@@H](n4cnc5c(N)ncnc54)[C@H](O)[C@@H]3O)[C@@H](O)[C@H]2O)c1	72 AU (inactive)
NC1(C(=O)O)CC1	60 AU (inactive)
NCCCCN=C(N)N	64 AU (inactive)
N[C@@H](Cc1cc(I)c(Oc2ccc(O)c(I)c2)c(I)c1)C(=O)O	80 AU (inactive)
Cc1cc(C(C)(C)CC(C)(C)C)ccc1OCCOCC[N+](C)(C)Cc1ccccc1	116 AU (inactive)
Cn1c(=O)c2[nH]c(C3CCCC3)nc2n(C)c1=O	44 AU (inactive)
NCCCCC(=O)O	52 AU (inactive)
CN[C@H](CC(=O)O)C(=O)O	56 AU (inactive)
COc1c2ccoc2cc2oc(=O)ccc12	28 AU (inactive)
C=C1c2c(Cl)ccc(O)c2C(O)=C2C(=O)[C@]3(O)C(O)=C(C(N)=O)C(=O)[C@@H](N(C)C)[C@@H]3[C@@H](O)[C@H]12	40 AU (inactive)
CC(CN(C)C)CN1c2ccccc2Sc2ccccc21 (stereo not given)	76 AU (inactive)
CC(C(=O)O)c1ccc(N2Cc3ccccc3C2=O)cc1 (stereo not given)	68 AU (inactive)
O=c1cc(-c2ccccc2)oc2c(O)c(O)ccc12	32 AU (inactive)
CC(C)(C)NC[C@H](O)c1ccc(O)c(CO)c1	112 AU (inactive)
COc1cc2c(cc1OC)-c1cc3ccc(OC)c(OC)c3c[n+]1CC2	352 AU (active)

Compound	luciferase signal
NC(N)=NCCCCN=C(N)N	52 AU (inactive)
NCCCCN	44 AU (inactive)
Cc1cc(/C=C/c2ccc3cc(N(C)C)ccc3[n+]2C)c(C)n1-c1ccccc1	28 AU (inactive)
NCCSSCCN	76 AU (inactive)
O=C1OC(=O)C2C3CCC(O3)C12 (stereo not given)	52 AU (inactive)
OCc1c[nH]c2ccccc12	88 AU (inactive)
CC1(C)S[C@@H]2[C@H](NC(=O)Cc3ccccc3)C(=O)N2[C@H]1C(=O)O	108 AU (inactive)
CN(C)CCOC(c1ccccc1)c1ccccc1 (tested in a mixture with another compound)	28 AU (inactive)
NC(=O)CC[C@H](N)C(=O)O	40 AU (inactive)
Oc1cc(O)c2c(c1)O[C@H](c1ccc(O)c(O)c1)[C@@H](O)C2	24 AU (inactive)
C1N2CN3CN1CN(C2)C3	64 AU (inactive)
COc1cc(S(C)=O)ccc1-c1nc2ncccc2[nH]1 (stereo not given)	48 AU (inactive)
CC(=O)Oc1ccccc1C(=O)Oc1ccccc1C(=O)O	48 AU (inactive)
NCCCS(=O)(=O)O	56 AU (inactive)
Nc1nc(/C(=C/CC(=O)O)C(=O)N[C@@H]2C(=O)N3C(C(=O)O)=CCS[C@H]23)cs1	40 AU (inactive)
O=c1c2ccccc2oc2ccccc12	64 AU (inactive)
C[N+](C)(C)CC(O)CC(=O)O (stereo not given)	24 AU (inactive)
